Measured values: PubChem BioAssay (NCI)
About 83,000 compounds went through this panel and 20% of them were active in at least one assay; those are over-represented in the sample as a whole.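 Percent growth is the endpoint: 0 to 100 indicates growth inhibition (40 means 60% inhibition), 0 means no net growth, and negative values indicate cell death.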 Values without a mark were called inactive. Active and inactive are the calls of the source.

System: RPMI-8226 leukemia
Assay: NCI-60 one-dose screen, 48 h (100 = growth as untreated, 0 = no growth, -100 = all killed)
Settings: 10 µM unless noted
Experimental: Growth inhibition of the RPMI-8226 human tumor cell line is measured as a screen for anti-cancer activity. Cells are grown in 96 well plates and exposed to the test compound for 48 hours. Compounds are tested at a single concentration, which is 10^-5 M for most compounds. The reported endpoint is percent growth (GI% or GIPRCNT), where numbers from 0 - 100% represent growth inhibition, and numbers from -100% - 0 represent cell death. For example, a value of 40 represents 60% growth inhibition. A value of 0 means no net growth occurred over the course of the experiment. A value of -40 indicates 40% of cells at the beginning of the experiment died by the end of the experiment. A value of -100 means all cells are dead at the end of the experiment.
NCI-60 Human Tumor Cell Lines Screen was performed using the standard one-dose NCI protocol, which is described in more detail at https://dtp.cancer.gov/discovery_development/nci-60/default.htm.
Compounds with GIPRCNT values below 10 were considered active. Activity score was based on GIPRCNT using the following formula: […]
Score is 0 for GIPRCNT values of 100 or above, 50 for GIPRCNT values of 0, and 100 for GIPRCNT values of -100.

Point of comparison: `O=NN(CC(=O)NNc1ccccc1)CC(=O)NNc1ccccc1`, growth 55.4%. Against it:
- COc1ccc(C2C=C(c3ccc(Cl)cc3)N=C3SC=CN32)cc1 (stereo not given) — higher, 94.6%
- N#Cc1nc(-c2ccc(Cl)cc2)cc(-c2ccc(Nc3nc(N4CCCCC4)nc(N4CCCCC4)n3)cc2)c1N — higher, 111%
- CNC(=O)c1cc(Oc2ccc(NC(=O)c3[nH]c(SC)nc3-c3ccc(F)cc3)cc2)ccn1 — lower, 43.8%
- COc1c(C(=O)/C=C/c2ccc(C)o2)c(O)cc2occc12 — higher, 82.5%
- C=CC[C@]1(O)CC[C@H]2[C@@H]3CCc4cc(O)ccc4[C@H]3CC[C@@]21C — higher, 86.5%
- Brc1cccc(-n2ncc3c(Nc4ccc(-c5nnc(-c6ccccc6)o5)cc4)ncnc32)c1 — higher, 117%
- COc1c(-c2cc(-c3ccc(C)o3)[nH]c(=O)n2)c(O)cc2occc12 — higher, 74.8%
- c1ccc(C2=Nc3ccccc3SC2)cc1 — higher, 93.8%
- CCCCCCCCCC1=NC(C)(C)CN1C(C)(C)CO — higher, 81%
- Oc1ccc(CCCCCCc2ccc(O)cc2)cc1 — higher, 64.7%
- Cc1cc(C)c(C#N)c(SCC(=O)c2sc3c(C#N)c(C)cc(C)[n+]3c2[O-])n1 — lower, 43.1%
- Cc1ccc(C2CC(c3cccs3)=NN2c2ccc(S(N)(=O)=O)cc2)s1 (stereo not given) — higher, 65.3%
- CC[C@H](Nc1nc(C)nc(N)c1C#N)c1nc2cccc(NCc3ccc(C(=O)NO)cc3)c2c(=O)n1-c1ccccc1 — lower, 10.7%
- Clc1cn2cc(-c3ccc(Cl)c(Cl)c3Cl)nc2s1 — higher, 108%
- C=CCn1c(SCC(=O)Nc2ccc(/C(C)=N\O)cc2)nnc1-c1cc(-c2ccccc2)nc2ccccc12 — lower, 47.1%
- NC(N)=N/N=C\c1ccc(OCc2ccccc2)cc1 — higher, 83.4%
- Clc1ccc(Nc2ncnc3c2sc2ncccc23)c(Cl)c1 — lower, 30%
- Cc1cc(C)c2c(n1)sc1c(Nc3ccc(O)cc3)ncnc12 — lower, 39%
- Cc1cc(C)c2c(NC(=O)Nc3ccc(Cl)c(Cl)c3)n[nH]c2n1 — higher, 100%
- CC(COC(=O)c1ccccc1)N1CC2CCC(C1)O2 (stereo not given) — higher, 99.1%
- Nc1nc(N)c2c(n1)NC(c1sc(Cl)nc1Cl)CC(c1ccccc1)=N2 (stereo not given) — lower, 45.3%
- CC(C)NC(=O)OCC#CCOC(=O)NC(C)C — higher, 103%
- Cc1ccc(N2C3c4ccccc4N(S(=O)(=O)c4ccc(C)cc4)C2c2ccccc2N3S(=O)(=O)c2ccc(C)cc2)cc1 — higher, 93.1%
- O=C(CS)OCC(COC(=O)CS)(COC(=O)CS)COC(=O)CS — higher, 90.6%
- COC(=O)C(C)NC1=C(Cl)C(=O)C(NC(C)C(=O)OC)=C(Cl)C1=O (stereo not given) — higher, 96.1%
- CC(=O)c1cc(C(=O)c2ccc3c(c2)Sc2ccccc2N3)c2c(C)cccn12 — lower, 15.7%
- COc1ccc(/C=c2\c(=O)n(-c3ccccc3)c3nn4c(=O)c(=O)[nH]nc4n23)cc1 — higher, 110%
- COc1ccccc1/C=N\NC(=S)Nc1ccc(F)cc1 — higher, 79.8%
- COc1ccc(-c2nsc3c2NC(=O)CC3c2cccc(F)c2)cc1 (stereo not given) — lower, 47.1%

For `O=C(OCc1ccc2c(Cl)cc(Cl)c(O)c2n1)c1cc2ccccc2[nH]1`, the growth was -37.4% (active).
For `CCOC(=O)c1ccccc1SC(C[N+](=O)[O-])c1ccccc1` (stereo not given), the growth was -41.5% (active).
In the case of `CCCCNCC(O)c1cc(-c2ccc(C(F)(F)F)cc2)nc(-c2ccc(C(F)(F)F)cc2)c1` (stereo not given), the growth is reported as -49.9% (active).
For `CN1CCN(Cc2ccc(NC(=O)c3cccc(C#Cc4cnc(N)c5ncccc45)c3F)cc2C(F)(F)F)CC1`, the growth was -9.88% (active).
In the case of `O=C1Cc2c([nH]c3ccc([N+](=O)[O-])cc23)-c2ccccc2N1`, the growth is reported as -22.1% (active).
For `Cc1ccc(NC(=O)c2nc(S(C)=O)oc2-c2ccc(F)cc2)cc1Nc1nccc(-c2cccnc2)n1` (stereo not given), the growth was 5.05% (active).
In the case of `CN1CCN(Cc2ccc(NC(=O)c3cncc(C#Cc4cnc5cccnn45)c3)cc2C(F)(F)F)CC1`, the growth is reported as -20.1% (active).
For `NCCCOc1cc2ccccc2cc1C(=O)NCCCOc1cc2ccccc2cc1C(=O)Nc1ccc(Cl)cc1O`, the growth was -18.3% (active).
In the case of `CCCc1n(Cc2ccc3ccccc3c2)c2ccccc2[n+]1Cc1ccc2ccccc2c1`, the growth is reported as -60.9% (active).
`COc1cc(/C=C/C(=O)c2ccc(NC(=O)CSc3nnc(-c4ccc(Cl)cc4)n3-c3ccccc3)cc2)cc(OC)c1OC` was tested, and the growth was 9.23% (active).
